# A549 tox – A549 cytotoxicity, counter-screen for Nrf2 inhibitors. 0.16% of 390,000 active. Potency, µM (titrated, usually from 46 µM), without a hit: at the highest dose activity change, negative = cytotoxicity, hits mostly inhibitors. A549 ARE-Fluc cells, CellTiter-Fluor viability, 18-24 h. AID 504648; also: potency is read from the fitted curve at half-maximal effect; % is scaled to controls: 0 for no effect and ±100 for the full control effect
#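 A549 ARE_Fluc cells in 5% FBS OPTI-MEM were exposed to compounds in concentration-response for 18-24 h at 37 deg C. Viability was read by CellTiter-Fluor fluorescence (Ex 405/Em 525) after 30 min, before the luciferase read.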
# mIDH1 inhibitor – human IDH1 R132H inhibition | O75874 | IDH1-R132H enzyme, NADPH consumption, diaphorase/resazurin fluorescence | Potency, µM (titrated, usually from 76.6 µM), for the others: at the top dose activity change, negative = inhibition, actives largely listed as inhibitors | 0.093% of 390,000 active | AID 602179; also: potency is read from the fitted curve at half-maximal effect; % is scaled to controls: 0 for no effect and ±100 for the full control effect; nearly all actives have a fitted effect of over 65% in size
# Target sequence (O75874 whole entry R132H, stated change not applied): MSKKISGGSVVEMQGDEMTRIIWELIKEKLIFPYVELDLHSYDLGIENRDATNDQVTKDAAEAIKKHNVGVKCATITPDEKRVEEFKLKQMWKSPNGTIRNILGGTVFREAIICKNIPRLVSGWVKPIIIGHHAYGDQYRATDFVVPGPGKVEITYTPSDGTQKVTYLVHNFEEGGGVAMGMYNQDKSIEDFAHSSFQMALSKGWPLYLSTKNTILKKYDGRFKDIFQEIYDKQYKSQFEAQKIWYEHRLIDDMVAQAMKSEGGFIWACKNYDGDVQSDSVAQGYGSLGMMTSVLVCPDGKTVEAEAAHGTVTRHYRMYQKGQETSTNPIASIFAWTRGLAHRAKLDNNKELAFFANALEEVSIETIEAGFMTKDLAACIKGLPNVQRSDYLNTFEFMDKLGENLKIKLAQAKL
#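 IDH1-R132H (0.5 ug/mL) preincubated 30 min with compound, then NADPH (0.016 mM) and alpha-KG (2 mM) added; 80 min at RT, pH 7.5. Remaining NADPH coupled via diaphorase/resazurin to fluorescence (540/590 nm); concentration-response curves normalized to no-enzyme control.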
# LDHA inh – LDHA (human) enzyme inhibition; P00338; purified LDHA, NADH/diaphorase-resazurin fluorescence; hits give low values; activity change, % (values are at about 110 or 230 µM); 0.15% of 480,000 active; AID 1347041; in the data active = activity change below about -30%; inconclusive = mostly about -25% to -30%;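 also: plate controls were DMSO wells for no effect and wells without enzyme for full effect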
#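 Human LDH5 at 2 nM final in Tris HCl pH 7.4 with 0.06 mM NADH and 0.2 mM pyruvate, reacted 5 minutes at room temperature. Remaining NADH coupled via diaphorase/resazurin; resorufin fluorescence read at 0 and 20 minutes, normalized to enzyme-free and DMSO wells.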
# Nrf2 block – blocks Nrf2 signaling. AID 504444. Potency, µM (top dose mostly 46 µM), without a hit: top-dose activity change, negative = inhibition, most hits filed as inhibitors. A549 ARE-Fluc reporter, luciferase luminescence, 18-24 h. 2.1% of 360,000 active; also: potency is read from the fitted curve at half-maximal effect; % is scaled to controls: 0 for no effect and ±100 for the full control effect; nearly all actives have a fitted effect of over 60% in size
#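 In this cell-based qHTS, ARE-driven firefly luciferase in A549 cells reports Nrf2 activity; the luminescent signal after BugLite lysis is the measured value, with a prior CellTiter-Fluor read for cell health.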
# ALOX12 inh – ALOX12 (human) lipoxygenase inhibition | purified 12hLO, xylenol orange hydroperoxide absorbance | P18054 | Potency, µM (series often up to 108 µM), for inactives: at the highest dose activity change, negative = inhibition, actives largely listed as inhibitors | 1.1% of 580,000 active; also: potency is read from the fitted curve at half-maximal effect; % is scaled to controls: 0 for no effect and ±100 for the full control effect
#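 Purified human 12hLO (150 nM final) in 25 mM Hepes, 0.01% Triton X-100, pH 7.0 was preincubated 15 min at room temperature with compound. Then 40 uM arachidonic acid was added, 30 min. Hydroperoxide was read by Fe-XO absorbance ratio 573/405 nm.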
# Nrf2 activator – activators of Nrf2 (ARE) signaling; AREc32 ARE-luciferase reporter (MCF7-derived line), luminescence, 24 h; 0.31% of 410,000 active; Potency, µM (doses to about 46.1 µM), for inactives: top-dose activation, most hits filed as activators; also: potency is read from the fitted curve at half-maximal effect; % of control where 0% means no effect; nearly all actives have a fitted effect of over 65% in size
#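 ARE-driven firefly luciferase activity in AREc32 cells measured after a 24 hr compound exposure at 37 deg C, using Steady-Glo reagent and a 30 min room-temperature hold.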
# * hit, by the source's call; i = inactive; ? = inconclusive; . = not tested or not shown; ! = not confirmed by another sample; [ ] = dose if it differs, or a comment. This is a sample that favours compounds with a hit; in the whole collection about 2.7% have one here. Unless noted, calls follow the shape of the dose curve; as a rule, active = well fitted curve in the direction sought with a large enough effect; inconclusive = small, poorly fitted or top-dose-only effect, or another doubt; inactive = no such curve, though single readings can be large; an effect the other way counts as inactive or inconclusive.
SMILES,A549 tox,mIDH1 inhibitor,LDHA inh,Nrf2 block,ALOX12 inh,Nrf2 activator
CC(C)(C)CC(C)(C)NC(=O)CSCC(=O)Nc1ccc2ccccc2c1,?,7.6%,4.7,16.4µM*,?,12.6%
O=C(/C=C/c1ccc(-c2ccc(Cl)cc2Cl)o1)c1ccc(F)cc1,.,.,-1.5,.,?,.
O=C(C1CCCN1c1nnc(N2CCCC2=O)s1)N1CCN(c2cccc(Cl)c2)CC1 (stereo not drawn),.,.,-6.0,.,-12.8%,.
O=C(Nc1ccc(F)cc1F)c1cc(Cl)sc1Cl,-7.9%,16.7%,-13.2,?,-2.0%,14.1µM*
Clc1ccc(Cn2c(-c3cccnc3Cl)nc3ccccc32)cc1,0.4%,-2.1%,2.4,-19.8%,14.5%,0.1%
COc1cccc(/C=C/C(=O)Nc2ccc(N3CCOCC3)cc2)c1OC,0.5%,1.6%,-0.9,?,0.0%,2.5%
COc1ccc(S(=O)(=O)N2CCN(c3ccccc3)CC2)cc1-c1noc(C(C)(C)C)n1,.,.,2.8,.,2.2%,.
O=C(Cc1ccccc1)N1CCN(c2ccc([N+](=O)[O-])cc2)CC1,-21.3%,-10.4%,-0.3,25.9µM*,17.9%,-0.3%
O=C(CSc1nnc(-c2ccncc2)n1Cc1ccco1)Nc1ccccc1Cl,-9.3%,-8.6%,-1.8,-0.9%,-15.5%,0.4%
CC(C)(C)c1ccc(C(=O)C[n+]2ccccc2Cl)cc1,.,.,-51.9*,.,.,.
O=C(NC(=S)Nc1nc2c(s1)CCCC2)c1ccccc1,-11.5%,7.1%,-8.9,?,-7.0%,2.51µM*
CCNCc1ccc(-c2ccc(C(F)(F)F)cc2)o1,.,.,4.6,.,?,.
CC(=O)c1ccc(NC(=O)COc2nc(C(C)C)c3c(c2C#N)CCCC3)cc1,.,.,8.9,.,-8.7%,.
COc1ccc(CCN(Cc2ccccn2)C(=O)[C@H]2CCC[C@H](O)C2)cc1,.,.,.,.,44.4%,.
CC1Sc2ccc(S(=O)(=O)N3CCN(c4cccc(Cl)c4)CC3)cc2NC1=O (stereo not drawn),-3.3%,-3.4%,-8.3,-5.7%,0.9%,0.6%
CC1=NN(c2ccc(C)cc2)C(=O)/C1=C/c1ccc(-c2cc([N+](=O)[O-])ccc2O)o1,-6.1%,-0.4%,0.6,2.5%,20µM*,2.7%
O=C(O)c1cccc(-n2cccc2/C=C2/NC(=O)N(c3cccc(Cl)c3)C2=O)c1,?,2.7%,-30.1*!,-23.5%,-28.5%,0.9%
Cc1ccc(NC(=S)NCC(C)(C)N2CCOCC2)cc1C,.,.,-7.6,.,8.8%,.
CC(C)c1ccc(N/C=C/C(=O)c2ccc(Br)cc2)cc1,.,.,-14.6,.,?,.
COc1ccc(CCn2c(Br)nc3c(=O)n(C)c(=O)n(C)c32)cc1,.,.,0.3,.,-29.7%,.
COc1ccccc1CNC(=O)CCc1nnc2ccc(NCc3ccc4c(c3)OCO4)nn12,.,.,-3.5,.,0.3%,.
COCc1ccc(C(=O)NC2CCCc3c2cnn3-c2ccc(C)c(C)c2)o1 (stereo not drawn),-5.9%,0.0%,-1.2,14.6µM*,?,-0.8%
CCCCCOc1ccc(C(N)C(=O)OCC)cc1 (stereo not drawn),.,.,7.8,.,20µM*,.
COc1cccc(NC(=O)CN2C(=O)NC(c3ccc(C)cc3)C3=C2COC3=O)c1 (stereo not drawn),.,.,.,.,17.9%,.
O=C(COc1ccc(Br)cc1)NC(=S)Nc1ccccc1N1CCOCC1,7.3%,8.5%,0.6,5.3%,?,2.1%
SMILES,A549 tox,mIDH1 inhibitor,LDHA inh,Nrf2 block,ALOX12 inh,Nrf2 activator
CNC(=S)N/N=C1\CC(c2ccccc2)Oc2ccccc21 (stereo not drawn),0.2%,6.3%,-2.0,-28.2%,39.8µM*,6.0%
CCc1noc(-c2cccn3c(CNC(=O)c4ccco4)nnc23)n1,.,.,.,.,54.5%,.
Cc1nc(SCC(=O)Nc2ccccc2Br)oc1C,.,.,-8.0,.,?,.
Cc1ccc(C2CC(=O)NC(SCc3ccccc3)=C2C#N)cc1 (stereo not drawn),2.4%,8.3%,0.4,10.3µM*,-24.5%,2.2%
COc1ccc(-c2nc(Cn3c(SCc4cccc(C(F)(F)F)c4)nc4cccnc43)c(C)o2)cc1OC,-19.2%,-12.5%,0.5,23.1µM*,-18.2%,-0.9%
COc1cccc(-c2nnc(NC(=O)c3ccc(S(=O)(=O)N4CCOCC4)cc3)o2)c1,-23.0%,7.3%,2.8,11.6µM*,.,-0.7%
CCOC(=O)c1cnc2ccc(OC)cc2c1Nc1cccc(C(=O)O)c1,.,.,8.3,.,?,.
CCN(C(=O)COC(=O)C1CCC(C(C)(C)C)CC1)c1c(N)n(Cc2ccccc2)c(=O)[nH]c1=O (stereo not drawn),-20.4%,-1.1%,-11.4,13µM*,0.5%,0.0%
CC(=O)NC(c1ccc2ccccc2c1)c1ccc2cccnc2c1O (stereo not drawn),-20.4%,-16.4%,2.6,14.6µM*,?,0.1%
COC/C=C/C1=CC2=CC(=O)C(C)(OC(=O)c3cnc4ccccc4n3)C(=O)C2=CN1CCOC (stereo not drawn),-12.9%,-8.3%,40.7,2.6%,?,4.0%
FC(F)(F)c1cnc(NNC(=S)Nc2ccc(Cl)cc2)c(Cl)c1,?,4.5%,-5.1,11.6µM*,44.7µM*,10.3%
Cc1sc2ncnc(NCC3CCCO3)c2c1C (stereo not drawn),-11.7%,2.4%,-2.2,20.6µM*,?,-0.5%
O=C(NCCN1CCC(n2c(=O)[nH]c3ccccc32)CC1)c1ccc(F)cc1Cl,.,.,1.8,.,1.12µM*,-1.1%
COc1ccc(OC)c(NC(=O)C(CC(C)C)N2Cc3ccccc3C2=O)c1 (stereo not drawn),.,.,7.8,.,-4.9%,.
CCNC(=O)COC(=O)c1cc(Cl)cc(Cl)c1,.,.,-5.9,.,-45.5%,.
CCCCC[n+]1cccc2c3ccccc3ccc21,?,17.0%,-15.3,?,44.7µM*,0.1%
Nc1c(C(=O)NCCN2CCOCC2)c2nc3ccccc3nc2n1CCc1ccccc1,-7.3%,6.8%,2.9,14.6µM*,?,3.1%
Cc1ccc(-c2cnc(CCC(=O)Nc3cc(Cl)c(N)c(Cl)c3)o2)cc1C,.,.,7.4,.,31.7%,.
CC(C)(C#CC(O)(c1ccccc1)c1ccccc1)[N+](C)(C)Cc1ccccc1,.,.,-13.1,.,11.1%,.
Cc1cc(NC(=O)CSc2nc3c(sc4ccccc43)c(=O)n2CCc2ccccc2)n[nH]1,-9.6%,-0.8%,-15.1,-27.3%,0.0%,-0.8%
Cc1ccc(-c2cc(C(=O)O)c3cc(Br)ccc3n2)o1,1.6%,24.4%,-1.1,7.9%,15.8µM*,8.8%
COc1ccc(CNC(=S)NC(C)CCc2ccccc2)cc1 (stereo not drawn),0.3%,0.9%,-2.9,-12.1%,39.8µM*,-0.8%
Cc1cc(/C=C2\SC(=S)NC2=O)c(C)[nH]1,?,-1.8%,-11.0,0.6%,?,5.3%
CNC1=C(N(C(C)=O)c2ccc(Br)cc2)C(=O)c2ccccc2C1=O,?,10.5%,30.1,16.4µM*,-5.7%,-3.3%

# High-throughput results: PubChem BioAssay, National Center for Advancing Translational Sciences (NCATS)
